# The entries come from a sample that favours the strongest signals as a whole.
# Assays:
# Assay in all cases: glycan array binding signal (z-score within array); higher = stronger binding
# Conditions in all cases: glycan notation: IUPAC condensed, linker removed
# [1] = target: Fuc(a1-2)Gal(b1-3)GalNAc(a1-3)[Fuc(a1-2)]Gal(b1-4)GlcNAc
# Outline: (§1)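 From the Consortium for Functional Glycomics database, 3228 arrays were curated, keeping only those whose protein sequence was available. Binding is given as a within-array Z-score averaged across arrays sharing a protein sequence and across linkers. Negative Z-scores can be read as non-binding.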
# [2] = target: Fuc(a1-2)Gal(b1-3)GlcNAc(b1-2)Man(a1-3)[Fuc(a1-2)Gal(b1-3)GlcNAc(b1-2)Man(a1-6)]Man(b1-4)GlcNAc(b1-4)[Fuc(a1-6)]GlcNAc
# Outline: as §1
# [3] = target: Fuc(a1-2)Gal(b1-3)GlcNAc(b1-3)Gal(b1-4)Glc
# Outline: as §1
# [4] = target: Fuc(a1-2)Gal(b1-3)GlcNAc(b1-3)[Gal(b1-4)GlcNAc(b1-6)]Gal(b1-4)Glc
# Outline: as §1
# [5] = target: Fuc(a1-2)Gal3S(b1-4)GlcNAc
# Outline: as §1
# [6] = target: Fuc(a1-2)[Gal(a1-3)]Gal(b1-3)GlcNAc(b1-2)Man(a1-3)[Fuc(a1-2)[Gal(a1-3)]Gal(b1-3)GlcNAc(b1-2)Man(a1-6)]Man(b1-4)GlcNAc(b1-4)[Fuc(a1-6)]GlcNAc
# Outline: as §1
# [7] = target: Fuc(a1-2)[Gal(a1-3)]Gal(b1-4)GlcNAc(b1-3)[Fuc(a1-2)[Gal(a1-3)]Gal(b1-4)GlcNAc(b1-6)]GalNAc
# Outline: as §1
# [8] = target: Fuc(a1-2)[Gal(a1-3)]Gal(b1-4)[Fuc(a1-3)]GlcNAc(b1-3)GalNAc
# Outline: as §1
# [9] = target: Fuc(a1-2)[GalNAc(a1-3)]Gal
# Outline: as §1
# [10] = target: Fuc(a1-2)[GalNAc(b1-3)]Gal
# Outline: as §1
# [11] = target: Fuc(a1-3)[Gal(b1-4)]GlcNAc(b1-2)Man
# Outline: as §1
# [12] = target: Fuc(a1-3)[Gal(b1-4)]GlcNAc(b1-3)Gal(b1-4)[Fuc(a1-3)]GlcNAc
# Outline: as §1
# [13] = target: Fuc(a1-3)[Gal(b1-4)]GlcNAc(b1-3)Gal(b1-4)[Fuc(a1-3)]GlcNAc(b1-3)Gal(b1-4)[Fuc(a1-3)]GlcNAc
# Outline: as §1
# [14] = target: Fuc(a1-3)[Gal(b1-4)]GlcNAc(b1-3)GalNAc
# Outline: as §1
# Fuc(a1-4)GlcNAc = target: Fuc(a1-4)GlcNAc
# Outline: as §1
# Gal(a1-3)Gal(b1-3)GlcNAc = target: Gal(a1-3)Gal(b1-3)GlcNAc
# Outline: as §1
# [15] = target: Gal(a1-3)Gal(b1-4)GlcNAc(b1-2)Man(a1-3)[Gal(a1-3)Gal(b1-4)GlcNAc(b1-2)Man(a1-6)]Man(b1-4)GlcNAc(b1-4)GlcNAc
# Outline: as §1
# [16] = target: Gal(a1-3)[Gal(a1-4)]Gal(b1-4)GlcNAc
# Outline: as §1
# [17] = target: Gal(b1-3)GalNAc(b1-4)[Neu5Ac(a2-3)]Gal(b1-4)Glc
# Outline: as §1
# Gal(b1-3)GlcNAc(b1-2)Man = target: Gal(b1-3)GlcNAc(b1-2)Man
# Outline: as §1
# [18] = target: Gal(b1-3)GlcNAc(b1-2)Man(a1-3)[GlcNAc(b1-4)][Gal(b1-3)GlcNAc(b1-2)Man(a1-6)]Man(b1-4)GlcNAc(b1-4)GlcNAc
# Outline: as §1
# [19] = target: Gal(b1-3)GlcNAc(b1-3)Gal(b1-3)GlcNAc
# Outline: as §1
# Gal(b1-4)Glc = target: Gal(b1-4)Glc
# Outline: as §1
# Gal(b1-4)GlcNAc(b1-2)Man = target: Gal(b1-4)GlcNAc(b1-2)Man
# Outline: as §1
# [20] = target: Gal(b1-4)GlcNAc(b1-2)[Gal(b1-4)GlcNAc(b1-4)]Man(a1-3)[Gal(b1-4)GlcNAc(b1-2)Man(a1-6)]Man(b1-4)GlcNAc(b1-4)GlcNAc
# Outline: as §1
# [21] = target: Gal(b1-4)GlcNAc(b1-3)Gal(b1-4)GlcNAc
# Outline: as §1
# [22] = target: Gal(b1-4)GlcNAc(b1-3)Gal(b1-4)GlcNAc(b1-3)Gal(b1-4)GlcNAc(b1-2)Man(a1-3)[Gal(b1-4)GlcNAc(b1-3)Gal(b1-4)GlcNAc(b1-3)Gal(b1-4)GlcNAc(b1-2)Man(a1-6)]Man(b1-4)GlcNAc(b1-4)[Fuc(a1-6)]GlcNAc
# Outline: as §1
# [23] = target: Gal(b1-4)GlcNAc(b1-3)Gal(b1-4)GlcNAc(b1-3)[Gal(b1-4)GlcNAc(b1-3)Gal(b1-4)GlcNAc(b1-6)]GalNAc
# Outline: as §1
# [24] = target: Gal3S(b1-4)[Fuc(a1-3)]GlcNAc
# Outline: as §1
# GalNAc(a1-3)GalNAc = target: GalNAc(a1-3)GalNAc
# Outline: as §1
# [25] = target: GalNAc(a1-3)GalNAc(b1-3)Gal(a1-4)Gal(b1-4)GlcNAc
# Outline: as §1
# GalNAc(b1-4)GlcNAc = target: GalNAc(b1-4)GlcNAc
# Outline: as §1
# [26] = target: GalNAc(b1-4)GlcNAc(b1-2)Man(a1-3)[GalNAc(b1-4)GlcNAc(b1-2)Man(a1-6)]Man(b1-4)GlcNAc(b1-4)GlcNAc
# Outline: as §1
# GalNAc(b1-4)GlcNAc6S = target: GalNAc(b1-4)GlcNAc6S
# Outline: as §1
# [27] = target: GlcNAc(b1-2)[GlcNAc(b1-4)]Man(a1-3)[GlcNAc(b1-4)][GlcNAc(b1-2)Man(a1-6)]Man(b1-4)GlcNAc(b1-4)GlcNAc
# Outline: as §1
# [28] = target: GlcNAc(b1-3)Gal(b1-4)GlcNAc(b1-6)[GlcNAc(b1-3)Gal(b1-3)]GalNAc
# Outline: as §1
# [29] = target: GlcNAc(b1-3)[GlcNAc(b1-6)]Gal(b1-4)GlcNAc
# Outline: as §1
# [30] = target: Man(a1-2)Man(a1-6)[Man(a1-3)]Man(a1-6)[Man(a1-2)Man(a1-2)Man(a1-3)]Man(b1-4)GlcNAc(b1-4)GlcNAc
# Outline: as §1
# Man(a1-3)[Man(a1-6)]Man = target: Man(a1-3)[Man(a1-6)]Man
# Outline: as §1
# [31] = target: Man(a1-3)[Man(a1-6)]Man(a1-6)[Man(a1-2)Man(a1-3)]Man(b1-4)GlcNAc(b1-4)GlcNAc
# Outline: as §1
# [32] = target: Man(a1-3)[Man(a1-6)]Man(a1-6)[Man(a1-3)]Man(b1-4)GlcNAc(b1-4)GlcNAc
# Outline: as §1
# [33] = target: Neu5Ac(a2-3)Gal(b1-3)GalNAc
# Outline: as §1
# [34] = target: Neu5Ac(a2-3)Gal(b1-3)[Fuc(a1-4)]GlcNAc(b1-3)Gal(b1-4)[Fuc(a1-3)]GlcNAc
# Outline: as §1
# [35] = target: Neu5Ac(a2-3)Gal(b1-4)GlcNAc6S
# Outline: as §1
# [36] = target: Neu5Ac(a2-3)Gal(b1-4)[Fuc(a1-3)]GlcNAc(b1-3)Gal
# Outline: as §1
# [37] = target: Neu5Ac(a2-3)Gal(b1-4)[Fuc(a1-3)]GlcNAc(b1-3)GalNAc
# Outline: as §1
# [38] = target: Neu5Ac(a2-3)[GalNAc(b1-4)]Gal(b1-4)Glc
# Outline: as §1
# [39] = target: Neu5Ac(a2-6)Gal(b1-4)GlcNAc(b1-2)[Neu5Ac(a2-6)Gal(b1-4)GlcNAc(b1-6)]Man(a1-6)[Neu5Ac(a2-6)Gal(b1-4)GlcNAc(b1-2)Man(a1-3)][GlcNAc(b1-4)]Man(b1-4)GlcNAc(b1-4)GlcNAc
# Outline: as §1
# [40] = target: Neu5Ac(a2-6)Gal(b1-4)GlcNAc(b1-3)Gal(b1-4)GlcNAc(b1-3)Gal(b1-4)GlcNAc(b1-2)Man(a1-3)[Neu5Ac(a2-6)Gal(b1-4)GlcNAc(b1-3)Gal(b1-4)GlcNAc(b1-3)Gal(b1-4)GlcNAc(b1-2)Man(a1-6)]GalNAc
# Outline: as §1
# [41] = target: Neu5Ac(a2-8)Neu5Ac(a2-3)[GalNAc(b1-4)]Gal(b1-4)Glc
# Outline: as §1
binder,measurement,setting,value
SP16665A-bot-344-23-344 (Bacteroides ovatus) (protein) SDNEFPDFDYQTVYFANQYGLRTIELGESEFVDNTLDNQHKMVIKAAWGGGYTNRNNVVINFKVDESLCDNLYFKDTDQPLVPMPASYYTLASDRIAIPKGQIMAGVEVQLTDDFFADEKSISENYVIPLLMTNVQGADSILQGKPVVENPVLTNAGDWSILPQNFVLYAVKYVNPWHGEYLRRGIDHATVAGTSKDIIRHEQFVENDEVVNISTKSMKDNLLTLKTKDESGKDISYTVRLSFAEDGSCTVHSGSQNVVVSGSGKFVSKGEKNSLGGKDRNAIYLDYTVNLTDNNIQLATKDTLVLRTRNVYGGKSLEVVRK,glycan array binding signal (z-score),[1],-0.235
same,glycan array binding signal (z-score),[2],0.285
same,glycan array binding signal (z-score),[3],-0.208
same,glycan array binding signal (z-score),[4],-0.461
same,glycan array binding signal (z-score),[5],0.29
same,glycan array binding signal (z-score),[6],-0.333
same,glycan array binding signal (z-score),[7],8.34
same,glycan array binding signal (z-score),[8],-0.571
same,glycan array binding signal (z-score),[9],-0.372
same,glycan array binding signal (z-score),[10],-0.266
same,glycan array binding signal (z-score),[11],0.187
same,glycan array binding signal (z-score),[12],-0.237
same,glycan array binding signal (z-score),[13],0
same,glycan array binding signal (z-score),[14],-0.329
same,glycan array binding signal (z-score),Fuc(a1-4)GlcNAc,19.1
same,glycan array binding signal (z-score),Gal(a1-3)Gal(b1-3)GlcNAc,0.959
same,glycan array binding signal (z-score),[15],0.709
same,glycan array binding signal (z-score),[16],1.28
same,glycan array binding signal (z-score),[17],-0.5
same,glycan array binding signal (z-score),Gal(b1-3)GlcNAc(b1-2)Man,2.76
same,glycan array binding signal (z-score),[18],-0.153
same,glycan array binding signal (z-score),[19],0.024
same,glycan array binding signal (z-score),Gal(b1-4)Glc,-0.451
same,glycan array binding signal (z-score),Gal(b1-4)GlcNAc(b1-2)Man,1.02
same,glycan array binding signal (z-score),[20],-0.051
same,glycan array binding signal (z-score),[21],-0.125
same,glycan array binding signal (z-score),[22],2.77
same,glycan array binding signal (z-score),[23],0.116
same,glycan array binding signal (z-score),[24],-0.285
same,glycan array binding signal (z-score),GalNAc(a1-3)GalNAc,1.35
same,glycan array binding signal (z-score),[25],-0.21
same,glycan array binding signal (z-score),GalNAc(b1-4)GlcNAc,1.18
same,glycan array binding signal (z-score),[26],1.54
same,glycan array binding signal (z-score),GalNAc(b1-4)GlcNAc6S,-0.085
same,glycan array binding signal (z-score),[27],1.11
same,glycan array binding signal (z-score),[28],-0.227
same,glycan array binding signal (z-score),[29],-0.304
same,glycan array binding signal (z-score),[30],-0.087
same,glycan array binding signal (z-score),Man(a1-3)[Man(a1-6)]Man,-0.441
same,glycan array binding signal (z-score),[31],0.003
same,glycan array binding signal (z-score),[32],-0.618
same,glycan array binding signal (z-score),[33],1.94
same,glycan array binding signal (z-score),[34],0.438
same,glycan array binding signal (z-score),[35],-0.405
same,glycan array binding signal (z-score),[36],-0.135
same,glycan array binding signal (z-score),[37],1.76
same,glycan array binding signal (z-score),[38],-0.539
same,glycan array binding signal (z-score),[39],-0.263
same,glycan array binding signal (z-score),[40],-0.157
same,glycan array binding signal (z-score),[41],-0.466
